Hits are enriched below; roughly 8.9% of the tested compounds scored in any of these assays.
KB-3-1 tox – kills parental KB-3-1 adenocarcinoma cells | KB-3-1 viability, CellTiter-Glo ATP luminescence, 72 h | Potency, µM (titrated, usually from 46.1 µM), most hits filed as cytotoxic | hit rate 1.4% among 400,000 | AID 1347075; note: potency is the fitted concentration of half-maximal effect; % is set by controls: 0 for no effect and ±100 for the full control effect; nearly all actives have a fitted effect of over 60% in size
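Viability of parental KB-3-1 cells, measured by CellTiter-Glo luminescence, followed a 72 h incubation at 37 °C with pinned compounds in phenol-red-free DMEM containing 10% FBS.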
D3 ag – D3 dopamine receptor (human) agonism; D3R DiscoveRx beta-arrestin cells, luminescence, 90 min; max activation, %; hit rate 0.58% among 410,000; in the data active = max activation above about 30%; note: 0% is about no effect
Target sequence (P35462 whole entry, looked up): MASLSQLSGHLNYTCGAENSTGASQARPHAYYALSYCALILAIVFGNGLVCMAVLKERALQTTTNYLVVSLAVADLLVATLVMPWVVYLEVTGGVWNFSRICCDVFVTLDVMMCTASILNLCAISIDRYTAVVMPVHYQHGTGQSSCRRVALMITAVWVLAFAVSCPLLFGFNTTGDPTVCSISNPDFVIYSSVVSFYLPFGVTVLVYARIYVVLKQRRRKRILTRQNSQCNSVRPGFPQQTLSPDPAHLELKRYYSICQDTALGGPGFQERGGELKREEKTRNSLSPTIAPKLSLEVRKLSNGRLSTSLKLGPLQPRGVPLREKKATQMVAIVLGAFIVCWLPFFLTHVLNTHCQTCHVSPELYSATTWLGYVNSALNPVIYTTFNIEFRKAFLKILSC
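Agonist mode: compounds and dopamine controls were applied to plated cells for 90 min at 37 degrees C after an overnight attachment at 1500 cells/well. Luminescent read-out followed 30 - 60 minutes at room temperature with DiscoveRx detection reagent.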
SW480 rerep – DNA re-replication induction in SW480 cells; SW480 DNA re-replication, Hoechst DNA content imaging, 48 h; Potency, µM (titrated, usually from 46.1 µM), without a hit: at the highest dose re-replication activation, usual class: activators; hit rate 1.8% among 340,000; AID 624297; note: potency is the fitted concentration of half-maximal effect; % of control where 0% means no effect; nearly all actives have a fitted effect of over 55% in size
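Image-based read-out: total Hoechst fluorescence of nuclei (405 nm excitation, 500-530 nm emission), with hits raising the fraction of high-intensity nuclei. SW480 colon cells incubated 48 hr with compounds at 37 C.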
DRD3 antagonist – antagonists of human D3 dopamine receptor. hit rate 2.5% among 360,000. max response, negative = inhibition, %. P35462. D3R cells, DiscoveRx beta-arrestin luminescence, antagonist mode; hits give low values. AID 652054; in the data active = max response below about -50%; inconclusive = no clear call, values can overlap the other calls; note: % is set by controls: 0 for no effect and ±100 for the full control effect
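Cells plated overnight at 1500 cells/well, then exposed to library compounds with dopamine controls for 90 minutes at 37 degrees C. DiscoveRx reagent added for 30–60 minutes at room temperature; luminescence read, quantitative HTS format.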
KB-V1 cytotox – KB-V1 MDR subline cytotoxicity; KB-V1 MDR cells viability, CellTiter-Glo, 72 h; Potency, µM (doses to about 46.1 µM), actives largely listed as cytotoxic; hit rate 3.4% among 400,000; AID 1347076; note: potency is the fitted concentration of half-maximal effect; % is set by controls: 0 for no effect and ±100 for the full control effect; nearly all actives have a fitted effect of over 60% in size
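In this primary screen, KB-V1 cells overexpressing P-gp are incubated with library compounds (lowest to highest concentration) for 72 h at 37 degrees C before a luminescent ATP viability read.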
MCF10A rereplic – induces DNA re-replication in MCF 10a normal breast cells. MCF 10A DNA re-replication, Hoechst nuclear intensity, 48 h. Potency, µM (titrated, usually from 46.1 µM), for the others: at the top dose activity, positive = re-replication, hits mostly activators. hit rate 2.9% among 350,000. AID 624296; note: potency is the fitted concentration of half-maximal effect; % of control where 0% means no effect; nearly all actives have a fitted effect of over 50% in size
* = called active by the depositor; i = inactive; ? = inconclusive; nt = not tested or not shown. Unless noted, calls come from the whole dose curve; as a rule, active = well fitted curve in the direction sought with a large enough effect; inconclusive = small, poorly fitted or top-dose-only effect, or another doubt; inactive = no such curve, though single readings can be large; an effect the other way counts as inactive or inconclusive.

SMILES	KB-3-1 tox	D3 ag	SW480 rerep	DRD3 antagonist	KB-V1 cytotox	MCF10A rereplic
Cc1ccc2cc(C#N)c(NCCNC(=S)NCCCN(C)C)nc2c1C	i	-2	?	-22	i	21µM*
COc1ccccc1-c1nc(-c2ccc(C)nc2OC)no1	i	1	-3%	-5	i	1%
Cc1ccc(NC(=S)N(C)N)cc1Cl	i	-7	-4%	-7	i	-4%
O=C1N/C(=N\N=C\c2ccccn2)SC1Cc1cccc(SC(F)F)c1 (stereo unspecified)	?	-2	?	-20	3.7µM*	?
C[N+](C)(C)CCN1C(=O)c2ccccc2C1=O	i	0	nt	0	i	nt
CCOc1ccccc1CNC(=O)c1c(C)oc2ncnc(N3CCOCC3)c12	nt	-8	nt	nt	nt	nt
COc1ccccc1CNC(=O)c1ccc2nc(-c3ccccc3)c(-c3ccccc3)nc2c1	i	6	nt	nt	i	nt
Cc1ccc2oc(Nc3nc(-c4ccccc4)cc(=O)[nH]3)nc2c1	?	-7	?	?	?	21µM*
CC(C)(C)n1ncc2c(=O)n(CC(=O)c3ccccc3)cnc21	i	4	-7%	56	15µM*	0%
Cn1c(-c2ccccc2)cnc1SCC(=O)N1CCCc2ccccc21	i	-6	-3%	12	5.8µM*	20%
CCOCCCN1C(=O)CN(C2CCCCCC2)C(=O)C1c1ccc(OCC)c(OC)c1 (stereo unspecified)	nt	-29	nt	nt	nt	nt
Cc1cc(NC(=O)Nc2ccccc2F)ccc1Br	?	-7	?	17	?	18µM*
Cn1cc(C2NC(=O)c3ccccc3N2)c2ccccc21 (stereo unspecified)	1.2µM*	-6	5.8µM*	-9	1.5µM*	2.9µM*
CSc1cccc(NC(=S)N(CCCN2CCCC2)Cc2cccs2)c1	i	-20	10%	-64*	?	-4%
Cc1ccc2nc(-c3cccc(SC4CCCCC4)c3)c(NCc3ccccc3)n2c1	?	5	?	58	?	18µM*
CCCCNC(=O)NC(C(=O)OC)C12CC3CC(CC(C3)C1)C2 (stereo unspecified)	i	-6	-4%	-57*	i	1%
CC(Oc1ccc(F)cc1)C(=O)Nc1ccc(S(=O)(=O)NC2=NCCCCC2)cc1 (stereo unspecified)	i	-5	24%	-29	i	-3%
Ic1ccc(N2CCN(Cc3c[nH]c4ncccc34)CC2)cc1	i	-88	?	-58*	i	?
CCc1ccc(C2=CC(c3cccc(Br)c3)n3nnnc3N2)cc1 (stereo unspecified)	i	4	nt	nt	i	nt
CCOc1ccccc1-n1c(SCC(=O)N2CCCc3ccccc32)nnc1-c1cccnc1	i	2	-73%	2	7.3µM*	?
OC(CSc1c(Cl)cccc1Cl)CN1CCN(c2ccc(F)cc2)CC1 (stereo unspecified)	i	-39	51%	-89*	i	?
Cc1cc(C)c(CN2CCN(C(=O)CC[C@H]3O[C@@H](n4ccc(=O)[nH]c4=O)[C@H](O)[C@@H]3O)CC2)c(C)c1	i	-13	nt	-69*	?	nt
COc1ccc(NC(=O)c2cnn(-c3ccc(C)c(C)c3)c2C2CCNCC2)cc1OC	i	3	nt	nt	i	nt
O=C(CN1CCN(Cc2ccccc2)CC1)c1c[nH]c2ccccc12	?	-12	3%	-54*	i	7%
CCOC(=O)N1CCc2c(sc3c2c(=O)n(CCc2ccccc2)c(=O)n3CC(=O)Nc2ccc(C)cc2)C1	nt	0	nt	nt	nt	nt
SMILES	KB-3-1 tox	D3 ag	SW480 rerep	DRD3 antagonist	KB-V1 cytotox	MCF10A rereplic
CCC(=O)N1c2nc(-c3ccco3)nn2C2(CCCCC2)[C@@H]2CCCC[C@@H]21	nt	-2	nt	nt	nt	nt
CC(C)c1ccccc1NC(=O)CNCCOc1ccccc1F	i	44*	-3%	?	i	-2%
CCc1ccc(NC(=O)c2cc3c(COC(C)=O)cnc(C)c3oc2=O)cc1	i	12	nt	nt	i	nt
CC1=CC2=NC(=O)/C(=C\c3ccc(-c4cccc(Cl)c4)o3)C(=N)N2O1	4.1µM*	11	18%	2	?	14%
c1ccc(-c2nc(NCCCn3ccnc3)c3oc4ccccc4c3n2)cc1	?	-22	?	-19	5.8µM*	?
CCN(C(=O)CSc1ccc2ccccc2n1)C1CCCCC1	?	5	3%	8	18µM*	?
CC(NC(=O)CCCC1=NS(=O)(=O)c2ccccc2N1)c1ccccc1 (stereo unspecified)	i	-19	nt	nt	i	nt
Cc1nc(Nc2ccc(Cl)cc2)c2nnn(Cc3ccccc3)c2n1	i	1	11%	6	?	23µM*
O=c1nc(Nc2cccc(Cl)c2)oc2cc(Cl)oc(=O)c12	i	-1	18%	-5	?	16µM*
COc1ccc(C(=O)c2c(N)c(C(=O)Nc3ccccc3Cl)c3ccccn23)cc1	i	-13	nt	nt	i	nt
O=C1C(C=Nc2ccccc2)=C(O)c2ccccc21	i	-3	-6%	-24	i	-3%
CCn1c(N2CCN(C(=O)c3ccco3)CC2)nc2ccccc21	i	-3	-8%	12	i	-10%
COc1ccc(C(=O)NC(=O)COC(=O)C2CC2C)cc1 (stereo unspecified)	i	7	2%	17	i	-3%
Cc1ccccc1CN1CCCN(CC(=O)Nc2ccc3c(c2)OCCO3)S1(=O)=O	i	2	nt	nt	i	nt
CCO[C@@H]1OC(C(=O)N2CCOCC2)=C[C@H](C2CC2)[C@H]1CCCO	i	5	-4%	11	i	-4%
O=C1OCCN1C(=O)[C@H]1[C@H](c2ccccc2)C(c2ccccc2)=NN1c1ccccc1	i	-9	-5%	13	i	21µM*
Cc1c(Cl)cccc1NC(=S)NCCC(c1ccccc1)c1ccccc1	?	4	?	4	?	?
Cc1ccc(C)c(Cn2c(=O)cc(C(F)(F)F)c3c(C)nn(C)c32)c1	i	-3	nt	nt	i	nt
C=C(c1ccc2ccccc2n1)c1cccs1	12µM*	nt	nt	nt	i	nt
O=C(c1ccco1)N1CCN(S(=O)(=O)/C=C/c2ccccc2)CC1	i	-2	-7%	-20	i	1%
CNc1nc2ccccc2n1/N=C/c1cccc(OC)c1OC	i	19	-13%	-15	8.2µM*	17%
